# Reference: PubChem BioAssay (EPA / NIEHS)
# Where “and” joins values, the source holds several entries; their conditions need not be identical. Equal entries are not always repeated. Records with an inconclusive call do not appear. Calls of active or inactive are those of the source. Rule for the calls: active = hit-call score of the fitted dose curve at least 0.9, where 1 is the maximum; inconclusive = response in the unintended direction; inactive = score below 0.9.
# Legend:
# [1] = biological target: human Fibroblast Growth Factor Receptor 1 (FGFR1), FGFR1 (gene 2260) (UniProt P11362); assay: NVS_ENZ_hFGFR1: NovaScreen (NVS) Enzymatic Assay for human Fibroblast Growth Factor Receptor 1 (FGFR1) (AID 2283159);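 for AC50: hits lower the signal so potencies describe inhibitors of the kinase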
# Protocol: (§1) NVS_ENZ_hFGFR1 is a biochemical, single-readout assay that uses extracted gene-proteins in a cell-free assay. Measurements were taken 1 hour after chemical dosing in a 384-well plate.NVS_ENZ_hFGFR1 is one of one assay component(s) measured or calculated from the NVS_ENZ_hFGFR1 assay. It is designed to make measurements of enzyme activity, a form of enzyme reporter, as detected with fluorescence intensity signals by Fluorescence and electrophoretic mobility shift technology.Data from the assay component NVS_ENZ_hFGFR1 was analyzed into 1 assay endpoint. This assay endpoint, NVS_ENZ_hFGFR1, was analyzed in the positive analysis fitting direction relative to DMSO as the negative control and baseline of activity. Using a type of enzyme reporter, loss-of-signal activity can be used to understand changes in the enzymatic activity as they relate to the gene FGFR1. Furthermore, this assay endpoint can be referred to as a primary readout, because this assay has produced multiple assay endpoints where this one serves a enzymatic activity function. To generalize the intended target to other relatable targets, this assay endpoint is annotated to the kinase intended target family, where the subfamily is receptor tyrosine kinase.
# (§2) Binding assays used specific radioligands (tritiated, iodinated) with non-radioactive competitive displacement ligands in agonist or antagonist protocols (as indicated) and various reference compounds and inhibitors to titrate specific binding to receptors and transporters. Most enzyme assays (CYPs, kinases, phosphatases, proteases, HDACs) used recombinant protein and specific substrates (fluorescence mostly, some colorimetric and radioactive) and inhibitors, followed by a biochemical separation of substrate and product. All assays for the biochemical HTS were initially run in duplicate at a single concentration (10 uM for CYP450 assays and 25 uM for all others). […] Each assay was run with positive and negative controls, and concurrent controls on every plate. The follow-up (secondary) screen tested active chemical-pairs in concentration series, as well as a few additional assays not tested in the primary screen, some selected negative inactives, and several cases re-run in the concentration series for confirmatory purposes.
# [2] = biological target: human Ephrin type-B Receptor 1 (EphB1), EPHB1 (gene 2047) (UniProt P54762); assay: NVS_ENZ_hEphB1: NovaScreen (NVS) Enzymatic Assay for human Ephrin type-B Receptor 1 (EphB1) (AID 2283154)
# Method in brief: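 Cell-free kinase assay with recombinant enzyme, fluorescent substrate and electrophoretic mobility-shift separation of substrate and product; read 1 h after dosing. Single-concentration duplicate screen at 25 uM; loss of signal versus DMSO baseline.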
# [3] = biological target: human Ephrin type-A Receptor 2 (EphA2), EPHA2 (gene 1969) (UniProt P29317); assay: NVS_ENZ_hEphA2: NovaScreen (NVS) Enzymatic Assay for human Ephrin type-A Receptor 2 (EphA2) (AID 2283155)
# Protocol: as §1, with “NVS_ENZ_hEphA2” for “NVS_ENZ_hFGFR1”, “plate.NVS_ENZ_hEphA2” for “plate.NVS_ENZ_hFGFR1”, “NVS_ENZ_hEphA2,” for “NVS_ENZ_hFGFR1,”, “EPHA2.” for “FGFR1.”
# (§3) Binding assays used specific radioligands (tritiated, iodinated) with non-radioactive competitive displacement ligands in agonist or antagonist protocols (as indicated) and various reference compounds and inhibitors to titrate specific binding to receptors and transporters. Most enzyme assays (CYPs, kinases, phosphatases, proteases, HDACs) used recombinant protein and specific substrates (fluorescence mostly, some colorimetric and radioactive) and inhibitors, followed by a biochemical separation of substrate and product. All assays for the biochemical HTS were initially run in duplicate at a single concentration (10 uM for CYP450 assays and 25 uM for all others). Assay-chemical combinations meeting a pre-defined threshold (e.g., 30% inhibition and other criteria defined below) were then run in singleton concentration-response format with maximum concentration of 20 uM for CYPs and 50 uM for all others. Each assay was run with positive and negative controls, and concurrent controls on every plate. The follow-up (secondary) screen tested active chemical-pairs in concentration series, as well as a few additional assays not tested in the primary screen, some selected negative inactives, and several cases re-run in the concentration series for confirmatory purposes.
# [4] = biological target: human Ephrin type-B Receptor 2 (EphB2), EPHB2 (gene 2048) (UniProt P29323); assay: NVS_ENZ_hEphB2: NovaScreen (NVS) Enzymatic Assay for human Ephrin type-B Receptor 2 (EphB2) (AID 2283156)
# Method in brief: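 Recombinant kinase with fluorescent substrate, product separated by electrophoretic mobility shift, read 1 h after dosing. Duplicate 25 uM screen, then singleton concentration-response to 50 uM max; loss of signal versus DMSO.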
# [5] = biological target: human Esterase Plasma (ES), BCHE (gene 590) (UniProt P06276); assay: NVS_ENZ_hES: NovaScreen (NVS) Enzymatic Assay for human Esterase Plasma (ES) (AID 2283157)
# Protocol: NVS_ENZ_hES is a biochemical, single-readout assay that uses extracted gene-proteins from Human plasma in a cell-free assay. Measurements were taken 0.25 hour after chemical dosing in a 96-well plate.NVS_ENZ_hES is one of one assay component(s) measured or calculated from the NVS_ENZ_hES assay. It is designed to make measurements of enzyme activity, a form of enzyme reporter, as detected with absorbance signals by Colorimetric technology.Data from the assay component NVS_ENZ_hES was analyzed into 1 assay endpoint. This assay endpoint, NVS_ENZ_hES, was analyzed in the positive analysis fitting direction relative to DMSO as the negative control and baseline of activity. Using a type of enzyme reporter, loss-of-signal activity can be used to understand changes in the enzymatic activity as they relate to the gene BCHE. Furthermore, this assay endpoint can be referred to as a primary readout, because this assay has produced multiple assay endpoints where this one serves a enzymatic activity function. To generalize the intended target to other relatable targets, this assay endpoint is annotated to the esterase intended target family, where the subfamily is pseudocholinesterase.
# as §3
# [6] = biological target: Glycogen synthase kinase-3 beta (Homo sapiens) (UniProt P49841); assay: NVS_ENZ_hGSK3b: NovaScreen (NVS) Enzymatic Assay for human Glycogen Synthase Kinase-3 beta (GSK3b) (AID 2283165)
# Method in brief: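 Recombinant enzyme with specific fluorescent substrate, 1 h, product separated by electrophoretic mobility shift. Primary duplicate screen at 25 uM; actives (e.g. 30% inhibition) followed in singleton concentration-response to 50 uM. Signal loss fitted versus DMSO.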
# [7] = biological target: human Ephrin type-A Receptor 1 (EphA1), EPHA1 (gene 2041) (UniProt P21709); assay: NVS_ENZ_hEphA1: NovaScreen (NVS) Enzymatic Assay for human Ephrin type-A Receptor 1 (EphA1) (AID 2283158);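 note: activity is signal loss versus DMSO meaning EphA1 kinase inhibition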
# Method in brief: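 Biochemical kinase assay run cell-free; 1 h incubation; readout is fluorescence with mobility-shift separation of product. Concentration-response up to 50 uM for actives from a 25 uM screen.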
# [8] = biological target: human FYN Proto-Oncogene, Src family Tyrosine Kinase (Fyn), FYN (gene 2534) (UniProt P06241); assay: NVS_ENZ_hFyn: NovaScreen (NVS) Enzymatic Assay for human FYN Proto-Oncogene, Src family Tyrosine Kinase (Fyn) (AID 2283161)
# Protocol: as §1, with “NVS_ENZ_hFyn” for “NVS_ENZ_hFGFR1”, “plate.NVS_ENZ_hFyn” for “plate.NVS_ENZ_hFGFR1”, “NVS_ENZ_hFyn,” for “NVS_ENZ_hFGFR1,”, “FYN.” for “FGFR1.”, “non-receptor” for “receptor”
# as §2, with “The follow-up (secondary) screen tested active chemical-pairs in concentration series, as well as a few additional assays not tested in the primary screen, some selected negative inactives, and several cases re-run in the concentration series for confirmatory purposes.” left out
# [9] = biological target: Histone deacetylase 3 (Homo sapiens) (UniProt O15379); assay: NVS_ENZ_hHDAC3: NovaScreen (NVS) Enzymatic Assay for human Histone Deacetylase 3 (HDAC3) (AID 2283163)
# Method in brief: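 Recombinant human HDAC3 with fluorescent substrate, 1 h after dosing; product separated from substrate by electrophoretic mobility shift and read by fluorescence. Primary screen at 25 uM in duplicate; actives (e.g. ≥30% inhibition) retested in concentration-response up to 50 uM.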
# [10] = biological target: Protein deacetylase HDAC6 (Homo sapiens) (UniProt Q9UBN7); assay: NVS_ENZ_hHDAC6: NovaScreen (NVS) Enzymatic Assay for human Histone Deacetylase 6 (HDAC6) (AID 2283164)
# Method in brief: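 Recombinant human HDAC6 with fluorescent substrate, 1 h; product separated from substrate by electrophoretic mobility shift. Primary screen in duplicate at 25 uM; actives retested singly in concentration-response up to 50 uM, fitted relative to DMSO.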
# Sequence of human Ephrin type-A Receptor 2 (EphA2), EPHA2 (gene 1969) (P29317 whole entry, looked up): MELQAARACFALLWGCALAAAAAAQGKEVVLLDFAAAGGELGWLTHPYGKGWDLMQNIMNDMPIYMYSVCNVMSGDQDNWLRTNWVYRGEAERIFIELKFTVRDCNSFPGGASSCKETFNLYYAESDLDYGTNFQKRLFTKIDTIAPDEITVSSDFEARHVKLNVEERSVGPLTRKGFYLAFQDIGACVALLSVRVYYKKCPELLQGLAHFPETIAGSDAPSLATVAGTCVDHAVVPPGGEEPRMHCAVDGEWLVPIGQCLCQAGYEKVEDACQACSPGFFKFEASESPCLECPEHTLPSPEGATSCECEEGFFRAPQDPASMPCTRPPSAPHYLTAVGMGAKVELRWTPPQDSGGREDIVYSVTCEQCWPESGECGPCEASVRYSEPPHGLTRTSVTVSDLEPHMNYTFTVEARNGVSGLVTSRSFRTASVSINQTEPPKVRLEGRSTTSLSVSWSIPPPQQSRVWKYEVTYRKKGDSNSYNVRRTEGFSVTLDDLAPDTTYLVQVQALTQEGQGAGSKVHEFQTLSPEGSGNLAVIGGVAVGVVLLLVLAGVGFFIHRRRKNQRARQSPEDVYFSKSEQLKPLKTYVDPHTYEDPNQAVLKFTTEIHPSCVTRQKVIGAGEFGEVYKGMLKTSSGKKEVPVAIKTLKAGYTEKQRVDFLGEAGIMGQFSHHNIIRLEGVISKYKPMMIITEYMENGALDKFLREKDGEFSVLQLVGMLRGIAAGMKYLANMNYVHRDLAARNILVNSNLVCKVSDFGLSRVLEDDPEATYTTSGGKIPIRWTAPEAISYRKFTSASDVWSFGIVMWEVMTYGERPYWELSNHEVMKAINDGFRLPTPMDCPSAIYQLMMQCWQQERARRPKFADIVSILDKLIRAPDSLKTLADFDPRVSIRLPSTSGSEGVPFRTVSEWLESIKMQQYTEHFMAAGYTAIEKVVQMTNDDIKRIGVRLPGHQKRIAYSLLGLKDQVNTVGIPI
# Sequence of human FYN Proto-Oncogene, Src family Tyrosine Kinase (Fyn), FYN (gene 2534) (P06241 whole entry, looked up): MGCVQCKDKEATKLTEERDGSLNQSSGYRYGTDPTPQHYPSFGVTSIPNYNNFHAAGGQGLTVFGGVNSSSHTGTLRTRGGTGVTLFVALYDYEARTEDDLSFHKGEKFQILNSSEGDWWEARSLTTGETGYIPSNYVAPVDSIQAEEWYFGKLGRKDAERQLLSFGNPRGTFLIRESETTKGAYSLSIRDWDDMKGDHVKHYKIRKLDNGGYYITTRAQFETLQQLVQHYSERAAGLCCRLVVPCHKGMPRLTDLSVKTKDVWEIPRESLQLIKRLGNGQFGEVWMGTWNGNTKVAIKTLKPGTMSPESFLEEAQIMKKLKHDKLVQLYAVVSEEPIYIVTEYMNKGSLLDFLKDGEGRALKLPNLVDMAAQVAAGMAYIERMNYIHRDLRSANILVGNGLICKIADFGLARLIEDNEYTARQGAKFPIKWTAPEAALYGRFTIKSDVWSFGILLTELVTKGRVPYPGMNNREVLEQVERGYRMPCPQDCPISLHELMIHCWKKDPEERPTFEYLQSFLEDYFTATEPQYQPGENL
# Sequence of Histone deacetylase 3 (Homo sapiens) (O15379 whole entry, looked up): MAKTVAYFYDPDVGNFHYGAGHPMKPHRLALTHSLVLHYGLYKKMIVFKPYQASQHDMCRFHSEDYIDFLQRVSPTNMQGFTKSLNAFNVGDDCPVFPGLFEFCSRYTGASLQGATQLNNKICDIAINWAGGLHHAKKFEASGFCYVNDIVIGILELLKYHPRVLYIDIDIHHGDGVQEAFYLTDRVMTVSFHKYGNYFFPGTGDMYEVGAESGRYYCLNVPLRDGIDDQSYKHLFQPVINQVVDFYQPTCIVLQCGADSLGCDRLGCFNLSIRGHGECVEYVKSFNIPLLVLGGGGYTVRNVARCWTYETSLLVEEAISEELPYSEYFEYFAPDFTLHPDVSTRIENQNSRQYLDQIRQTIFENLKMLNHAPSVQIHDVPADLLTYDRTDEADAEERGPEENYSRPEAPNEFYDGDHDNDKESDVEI
# Sequence of human Fibroblast Growth Factor Receptor 1 (FGFR1), FGFR1 (gene 2260) (P11362 whole entry, looked up): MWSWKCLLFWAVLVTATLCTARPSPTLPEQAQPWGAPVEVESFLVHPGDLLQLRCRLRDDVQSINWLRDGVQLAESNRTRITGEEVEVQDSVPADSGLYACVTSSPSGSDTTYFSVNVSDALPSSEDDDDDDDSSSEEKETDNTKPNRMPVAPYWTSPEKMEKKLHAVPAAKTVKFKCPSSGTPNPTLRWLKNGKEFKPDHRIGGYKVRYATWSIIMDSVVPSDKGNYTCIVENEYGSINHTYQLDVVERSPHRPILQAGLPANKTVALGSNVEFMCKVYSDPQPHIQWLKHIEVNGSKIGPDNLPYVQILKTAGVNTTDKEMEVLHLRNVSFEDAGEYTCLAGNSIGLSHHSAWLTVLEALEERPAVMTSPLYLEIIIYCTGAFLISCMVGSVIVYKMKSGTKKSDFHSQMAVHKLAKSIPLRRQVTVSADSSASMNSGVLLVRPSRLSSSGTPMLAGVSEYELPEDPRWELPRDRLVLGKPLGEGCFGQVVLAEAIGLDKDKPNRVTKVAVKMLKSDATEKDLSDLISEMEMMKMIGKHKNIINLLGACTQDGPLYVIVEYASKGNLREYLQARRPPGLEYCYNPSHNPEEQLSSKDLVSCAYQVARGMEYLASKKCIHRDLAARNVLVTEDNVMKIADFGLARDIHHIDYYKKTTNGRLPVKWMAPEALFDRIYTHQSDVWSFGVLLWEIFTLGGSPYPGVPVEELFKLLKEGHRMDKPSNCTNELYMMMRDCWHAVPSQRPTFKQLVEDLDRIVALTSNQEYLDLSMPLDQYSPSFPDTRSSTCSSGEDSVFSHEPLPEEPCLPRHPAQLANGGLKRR
# Sequence of Glycogen synthase kinase-3 beta (Homo sapiens) (P49841 whole entry, looked up): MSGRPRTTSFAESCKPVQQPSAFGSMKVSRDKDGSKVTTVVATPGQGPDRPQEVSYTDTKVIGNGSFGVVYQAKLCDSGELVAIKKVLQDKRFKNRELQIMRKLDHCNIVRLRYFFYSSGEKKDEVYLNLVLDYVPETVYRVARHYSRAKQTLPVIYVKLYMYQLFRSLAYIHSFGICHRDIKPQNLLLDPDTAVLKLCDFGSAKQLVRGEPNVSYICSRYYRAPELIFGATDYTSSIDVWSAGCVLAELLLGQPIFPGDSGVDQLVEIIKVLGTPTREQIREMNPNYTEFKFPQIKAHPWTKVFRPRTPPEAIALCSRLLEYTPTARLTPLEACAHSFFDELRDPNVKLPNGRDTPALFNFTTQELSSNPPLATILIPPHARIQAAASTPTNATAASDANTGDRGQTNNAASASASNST
# Sequence of human Esterase Plasma (ES), BCHE (gene 590) (P06276 whole entry, looked up): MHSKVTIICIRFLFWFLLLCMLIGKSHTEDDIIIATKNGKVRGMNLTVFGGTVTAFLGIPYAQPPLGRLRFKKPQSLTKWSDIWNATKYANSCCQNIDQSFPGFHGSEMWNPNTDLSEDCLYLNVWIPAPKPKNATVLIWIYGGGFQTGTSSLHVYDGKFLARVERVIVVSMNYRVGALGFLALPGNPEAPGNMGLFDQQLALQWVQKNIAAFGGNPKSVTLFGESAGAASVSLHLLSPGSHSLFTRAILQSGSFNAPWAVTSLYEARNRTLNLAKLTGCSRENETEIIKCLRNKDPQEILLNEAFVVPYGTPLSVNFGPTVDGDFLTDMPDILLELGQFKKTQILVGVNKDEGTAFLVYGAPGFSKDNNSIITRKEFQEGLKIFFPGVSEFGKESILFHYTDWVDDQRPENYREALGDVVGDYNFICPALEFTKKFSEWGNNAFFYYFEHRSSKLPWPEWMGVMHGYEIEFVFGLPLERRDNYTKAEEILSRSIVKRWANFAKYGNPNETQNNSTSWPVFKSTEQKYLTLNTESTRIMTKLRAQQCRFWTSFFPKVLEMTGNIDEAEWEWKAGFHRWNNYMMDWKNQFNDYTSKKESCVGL
# Sequence of human Ephrin type-B Receptor 1 (EphB1), EPHB1 (gene 2047) (P54762 whole entry, looked up): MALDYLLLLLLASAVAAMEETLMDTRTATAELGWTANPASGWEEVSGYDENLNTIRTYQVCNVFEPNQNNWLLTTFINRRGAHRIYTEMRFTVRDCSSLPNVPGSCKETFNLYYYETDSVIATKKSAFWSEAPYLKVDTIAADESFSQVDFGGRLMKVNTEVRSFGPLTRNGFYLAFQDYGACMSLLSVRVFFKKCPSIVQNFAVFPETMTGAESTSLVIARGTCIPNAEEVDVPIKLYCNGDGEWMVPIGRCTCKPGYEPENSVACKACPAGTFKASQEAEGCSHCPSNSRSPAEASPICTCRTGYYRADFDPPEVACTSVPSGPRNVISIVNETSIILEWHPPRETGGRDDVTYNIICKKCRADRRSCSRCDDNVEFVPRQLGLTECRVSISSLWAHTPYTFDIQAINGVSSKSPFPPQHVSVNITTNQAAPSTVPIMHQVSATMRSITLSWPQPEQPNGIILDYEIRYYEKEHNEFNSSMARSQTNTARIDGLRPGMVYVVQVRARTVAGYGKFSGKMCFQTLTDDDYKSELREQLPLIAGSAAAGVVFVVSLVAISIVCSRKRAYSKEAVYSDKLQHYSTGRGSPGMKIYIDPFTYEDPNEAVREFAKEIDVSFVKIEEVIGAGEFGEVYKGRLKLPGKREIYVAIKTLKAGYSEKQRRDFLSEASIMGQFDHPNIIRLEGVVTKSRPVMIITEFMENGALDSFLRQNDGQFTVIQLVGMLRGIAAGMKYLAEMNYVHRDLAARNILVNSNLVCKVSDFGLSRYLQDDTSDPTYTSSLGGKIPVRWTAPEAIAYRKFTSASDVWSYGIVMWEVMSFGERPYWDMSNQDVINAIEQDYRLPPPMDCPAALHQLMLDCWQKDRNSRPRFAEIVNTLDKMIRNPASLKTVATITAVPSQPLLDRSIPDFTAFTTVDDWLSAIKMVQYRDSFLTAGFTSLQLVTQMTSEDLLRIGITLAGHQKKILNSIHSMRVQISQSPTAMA
smiles,measurement,setting,value
CC(C)(C)C(O)C(Oc1ccc(Cl)cc1)n1cncn1 (configuration not stated),outcome,[1],inactive
Oc1ccc(Cl)cc1Cc1ccccc1,outcome,[2],inactive
same,outcome,[3],inactive
same,outcome,[4],inactive
same,outcome,[5],inactive
same,outcome,[6],inactive
COP(=O)(OC)OC=C(Cl)Cl,AC50,[5],7.13 µM (active)
CC[C@H](C)[C@H]1O[C@]2(C=C[C@@H]1C)C[C@@H]1C[C@@H](C/C=C(\C)[C@@H](O[C@H]3C[C@H](OC)[C@@H](O[C@H]4C[C@H](OC)[C@@H](O)[C@H](C)O4)[C@H](C)O3)[C@@H](C)/C=C/C=C3\CO[C@@H]4[C@H](O)C(C)=C[C@@H](C(=O)O1)[C@]34O)O2 (tested in a mixture with another compound),outcome,[2],inactive
same,outcome,[1],inactive
CNC(=O)CSP(=S)(OC)OC,outcome,[2],inactive
same,outcome,[3],inactive
same,outcome,[7],inactive
same,outcome,[1],inactive
O=C(O)COc1ccc(Cl)cc1Cl,outcome,[2],inactive
Oc1cc(Cl)ccc1Oc1ccc(Cl)cc1Cl,outcome,[3],inactive
same,outcome,[1],inactive
COP(=S)(OC)Oc1ccc([N+](=O)[O-])cc1,outcome,[5],inactive
O=C(O)C(F)(F)C(F)(F)C(F)(F)C(F)(F)C(F)(F)C(F)(F)C(F)(F)F,outcome,[8],inactive
CC(C)OC(=O)Nc1cccc(Cl)c1,outcome,[5],inactive
CNC(=O)Oc1cccc(N=CN(C)C)c1,outcome,[5],inactive
O=C(NC(=O)c1c(F)cccc1F)Nc1ccc(OC(F)(F)C(F)OC(F)(F)F)c(Cl)c1 (configuration not stated),outcome,[9],inactive
COC(=O)c1ccccc1S(=O)(=O)NC(=O)N(C)c1nc(C)nc(OC)n1,outcome,[8],inactive
N#Cc1c(Cl)c(Cl)c(Cl)c(C#N)c1Cl,AC50,[6],25 µM (active)
CCOCN(C(=O)CCl)c1c(C)cccc1CC,outcome,[4],inactive
O=[N+]([O-])/N=C1\NCCN1Cc1ccc(Cl)nc1,outcome,[3],inactive
same,outcome,[7],inactive
CC1(C)C(C=C(Cl)Cl)C1C(=O)OC(C#N)c1ccc(F)c(Oc2ccccc2)c1 (configuration not stated),outcome,[3],inactive
CNC(=O)/C=C(\C)OP(=O)(OC)OC,AC50,[5],18.3 µM (active)
CC(C)N(C(=O)COc1nnc(C(F)(F)F)s1)c1ccc(F)cc1,AC50,[5],11.8 µM (active)
ClC1C(Cl)C(Cl)C(Cl)C(Cl)C1Cl (configuration not stated),outcome,[7],inactive
same,outcome,[1],inactive
same,AC50,[10],0.00517 µM (active)
O=S(=O)(O)C(F)(F)C(F)(F)C(F)(F)C(F)(F)C(F)(F)C(F)(F)C(F)(F)C(F)(F)F,AC50,[3],15.8 µM (active)
same,AC50,[1],39.7 µM (active) and 24.3 µM (active)
same,AC50,[8],47 µM (active)
same,AC50,[9],17.4 µM (active) and 10.3 µM (active)
same,AC50,[6],39.3 µM (active)
